Laboratory results as given in the supplement of paper PMC10646978.
± gives the standard deviation.

Key:
Settings in all cases: modulator concentration 10 µM
[1] = system: RAW-Dual (murine macrophage reporter line); experiment: NF-kB reporter (SEAP) activity fold change vs agonist alone; higher = enhanced NF-kB activity
Method in brief: (§1)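 RAW-Dual murine macrophage reporter cells were seeded at 50 000 per well in 384-well plates and pre-incubated 1 hour at 37 °C with compound pin-transferred to 10 μM final. After 1 hour, a PRR agonist was added and cells incubated overnight. Supernatant NF-κB (SEAP, QUANTI-Blue, 620 nm absorbance) and IRF (Lucia luciferase, QUANTI-Luc, luminescence) signals were divided by the mean agonist-only control on the same plate to give fold change. Two replicate plates were averaged, with errors by propagation.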

[2] = system: RAW-Dual (murine macrophage reporter line); experiment: IRF reporter (Lucia luciferase) activity fold change vs agonist alone; higher = enhanced IRF activity
Method in brief: as §1

[3] = system: RAW-Dual (murine macrophage reporter line); experiment: viability score (confluency relative to resting cells, overnight) (fraction); higher = more viable, active = viable (0.7 or more)
Method in brief: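 RAW-Dual macrophages in 384-well plates were treated overnight with compound at 10 μM final. IncuCyte imaging recorded confluency, and IncuCyte software built two confluency masks across every imaged well. The viability score expresses confluency relative to resting cells and was judged against a cutoff, which a compound met only if both masks exceeded 70% of resting cells.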

[4] = agonist: CpG ODN 1826 0.5 ug/mL

Structure (SMILES)	NF-kB reporter [1, 4]	NF-kB reporter ([1]; agonist: LPS 0.1 ug/mL)	NF-kB reporter ([1]; agonist: MPLA […])	IRF reporter ([2]; agonist: 3'3'-cGAMP 10 ug/mL)	IRF reporter ([2]; agonist: LPS 0.1 ug/mL)	IRF reporter ([2]; agonist: MPLA […])	viability score [3]
Cc1cnc(NC(=O)C2=C(O)c3ccccc3S(=O)(=O)N2C)s1	1.24 ± 0.18	1.06 ± 0.41	0.953 ± 0.066	0.927 ± 0.036	1.15 ± 0.29	0.987 ± 0.089	1.01 (active)
Cc1nnc(NC(=O)CSc2nc3ccccc3[nH]2)s1	1.11 ± 0.094	1.01 ± 0.073	0.954 ± 0.078	1.14 ± 0.22	1.01 ± 0.13	1.05 ± 0.2	0.995 (active)
COC(C(=O)NNC(=O)c1ccccc1Cl)c1ccccc1 (centres undefined)	1.3 ± 0.1	1.1 ± 0.1	1.11 ± 0.1	0.618 ± 0.39	0.993 ± 0.069	0.863 ± 0.081	1.01 (active)
O=C(/C=C/C=C/c1ccc2c(c1)OCO2)N1CCCCC1	0.974 ± 0.093	1 ± 0.097	1.17 ± 0.062	0.842 ± 0.052	1.04 ± 0.16	1.07 ± 0.26	1.03 (active)
COCCNc1nc(SCC(=O)Nc2cccc(C(F)(F)F)c2)nc2ccccc12	0.268 ± 0.022	0.549 ± 0.051	0.528 ± 0.043	0.601 ± 0.035	1.29 ± 0.28	1.42 ± 0.46	0.956 (active)
CCSc1nc(-c2cccs2)cc(C(F)(F)F)c1C#N	0.77 ± 0.078	1.05 ± 0.069	1.66 ± 0.063	0.904 ± 0.13	1.18 ± 0.12	1.9 ± 0.25	0.999 (active)
c1ccc(-n2nnnc2SCc2ccc3c(c2)OCO3)cc1	1.1 ± 0.096	1.22 ± 0.14	1.46 ± 0.096	0.785 ± 0.029	0.988 ± 0.11	1.13 ± 0.25	0.998 (active)
CC(=O)O.NCc1ccc(S(N)(=O)=O)cc1	1 ± 0.1	1.01 ± 0.052	0.992 ± 0.058	0.914 ± 0.065	0.96 ± 0.12	1.02 ± 0.092	1.01 (active)
C1=C(c2ccccc2)Nc2nnnn2C1c1ccccc1 (centres undefined)	0.951 ± 0.076	0.945 ± 0.077	0.996 ± 0.097	0.949 ± 0.087	1.34 ± 0.28	1.46 ± 0.36	1.01 (active)
CCOC(=O)C1=C(C)NC(=Cc2ccccc2[N+](=O)[O-])C1=O	1.66 ± 0.13	0.864 ± 0.2	0.872 ± 0.13	0.275 ± 0.024	0.0881 ± 0.019	0.064 ± 0.016	0.755 (active)
CN1CCN(C2CC(=O)N(c3ccc(N4CCOCC4)cc3)C2=O)CC1 (centres undefined)	0.963 ± 0.079	0.945 ± 0.096	0.864 ± 0.065	1.01 ± 0.025	1.37 ± 0.11	1.13 ± 0.29	1.01 (active)
O=C(CCc1ccc(O)cc1)c1c(O)cc(O)cc1O	1.06 ± 0.2	1.07 ± 0.085	1.13 ± 0.088	0.768 ± 0.038	1.03 ± 0.12	1.23 ± 0.15	0.998 (active)
CCCCOc1ccc(S(=O)(=O)NCCCn2ccnc2)cc1	0.946 ± 0.078	1.18 ± 0.089	1.21 ± 0.071	1.07 ± 0.038	1.84 ± 0.13	1.58 ± 0.2	0.987 (active)
CN(C)CCCN1c2ccccc2CCc2ccccc21.Cl	0.827 ± 0.069	1.04 ± 0.1	1.2 ± 0.07	0.737 ± 0.043	0.935 ± 0.089	0.824 ± 0.093	0.883 (active)
O=C(Nc1ccc([N+](=O)[O-])cc1Cl)c1cccnc1	0.871 ± 0.26	0.96 ± 0.11	0.982 ± 0.16	0.958 ± 0.061	1.06 ± 0.23	1.33 ± 0.37	0.996 (active)
CC1CC(=CC=CN(C)C)C(=O)C(=CC=CN(C)C)C1 (centres undefined)	1.04 ± 0.17	1 ± 0.085	0.917 ± 0.099	0.888 ± 0.043	1.22 ± 0.23	1.32 ± 0.28	1 (active)
COc1ccc(C=Nc2ccc(OC(C)=O)cc2)cc1	0.738 ± 0.16	1.11 ± 0.16	1.03 ± 0.11	0.588 ± 0.029	1.34 ± 0.13	1.23 ± 0.15	1 (active)
CN(C)S(=O)(=O)N1CCC(CNC(=O)NC2CCCC2)CC1	0.963 ± 0.098	1.09 ± 0.098	0.818 ± 0.11	0.958 ± 0.1	1.04 ± 0.062	0.874 ± 0.31	1 (active)
COC(=O)C=C1SC(Nc2ccc(Cl)c(Cl)c2)=NC1=O	1.13 ± 0.081	0.966 ± 0.091	0.968 ± 0.035	0.988 ± 0.11	0.982 ± 0.11	0.966 ± 0.23	0.994 (active)
CCN(Cc1ccncc1)C(=O)C(CO)c1ccccc1 (centres undefined)	0.998 ± 0.087	0.997 ± 0.11	1.04 ± 0.071	0.972 ± 0.076	0.954 ± 0.058	0.932 ± 0.08	1 (active)
COCCN1CCC(NC(=O)c2cccc3ccccc23)CC1	1.16 ± 0.099	1.06 ± 0.096	0.958 ± 0.039	0.992 ± 0.083	1.02 ± 0.072	1.04 ± 0.12	0.998 (active)
Cc1cc(-c2csc(NCc3ccccc3)n2)c(C)o1.Cl	0.766 ± 0.043	0.892 ± 0.13	1 ± 0.026	0.576 ± 0.026	0.924 ± 0.07	1.1 ± 0.13	0.991 (active)
CCOC(=O)c1c(N2C(=O)C3C4C=CC(O4)C3C2=O)sc2c1CCCC2 (centres undefined)	0.87 ± 0.067	0.792 ± 0.11	0.77 ± 0.092	0.775 ± 0.038	0.962 ± 0.12	0.967 ± 0.18	0.934 (active)
NNC(=O)CN1C(=O)C2CC=C(Cl)CC2C1=O (centres undefined)	0.984 ± 0.062	0.976 ± 0.085	0.954 ± 0.035	0.999 ± 0.088	1.06 ± 0.058	0.917 ± 0.18	0.999 (active)
O=C1CNC(=O)N1CC(O)Cn1c2ccc(Br)cc2c2cc(Br)ccc21 (centres undefined)	0.998 ± 0.091	0.791 ± 0.068	0.908 ± 0.025	0.989 ± 0.22	0.928 ± 0.044	0.698 ± 0.079	0.926 (active)
Cc1c(-c2ccccc2)nc2ccccc2c1C(=O)Nc1ccc(F)cc1F	0.568 ± 0.25	0.889 ± 0.097	0.689 ± 0.11	0.918 ± 0.061	1.36 ± 0.1	1.12 ± 0.19	0.953 (active)
CC(=O)Nc1ccc(C(=O)Nc2ccc(Cl)cn2)cc1	1.16 ± 0.099	1.1 ± 0.085	1.09 ± 0.11	0.942 ± 0.04	0.94 ± 0.086	1.09 ± 0.15	1.04 (active)
